This passage reports binding signal results from publication PMC11006913.

Among the targets are HOXC10 (Homo sapiens, UniProt Q9NYD6 254-340, K271E); HOXD13 (Homo sapiens, UniProt P35453 263-343, T313A); ALX3 (Homo sapiens, UniProt O95076 139-225).
Common to all, as to assay: PBM; 200 nM protein, PBS
Holding throughout (settings): dsDNA, one strand shown

The target in assay [1] is MSX2 (Homo sapiens, UniProt P35548 130-214).
Assay [2] addresses MSX2 (Homo sapiens, UniProt P35548 130-214, F161Y).
The next assay deals with T1, SIX6 (Homo sapiens, UniProt O95475 114-200, L167V).
T1 sequence: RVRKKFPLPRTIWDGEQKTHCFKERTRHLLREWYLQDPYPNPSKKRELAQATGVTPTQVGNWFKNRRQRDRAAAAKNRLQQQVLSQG

Assay [3] deals with VAX1 (Homo sapiens, UniProt Q5SQQ9 86-172).
VAX1 (Homo sapiens, UniProt Q5SQQ9 86-172), sequence (Q5SQQ9 86-172): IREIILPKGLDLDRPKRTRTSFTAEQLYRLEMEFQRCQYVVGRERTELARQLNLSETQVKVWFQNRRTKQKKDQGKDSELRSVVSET
For assay [4], the target named is VAX1 (Homo sapiens, UniProt Q5SQQ9 86-172, T142I).
VAX1 (Homo sapiens, UniProt Q5SQQ9 86-172, T142I), sequence (Q5SQQ9 86-172 T142I): as the sequence (Q5SQQ9 86-172) above, with T57I counted along it
The target of assay [5] is VAX1 (Homo sapiens, UniProt Q5SQQ9 86-172, K157R).
VAX1 (Homo sapiens, UniProt Q5SQQ9 86-172, K157R), sequence (Q5SQQ9 86-172 K157R): as the sequence (Q5SQQ9 86-172) above, with K72R counted along it

MSX2 (Homo sapiens, UniProt P35548 130-214, F161Y), sequence (P35548 130-214 F161Y): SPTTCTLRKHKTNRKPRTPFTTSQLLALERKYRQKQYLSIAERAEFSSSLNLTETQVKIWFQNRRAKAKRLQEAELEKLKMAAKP
MSX2 (Homo sapiens, UniProt P35548 130-214), sequence (P35548 130-214): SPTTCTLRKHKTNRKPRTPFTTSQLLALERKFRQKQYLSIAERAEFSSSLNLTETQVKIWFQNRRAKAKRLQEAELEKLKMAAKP
HOXC10, sequence (Q9NYD6 254-340 K271E): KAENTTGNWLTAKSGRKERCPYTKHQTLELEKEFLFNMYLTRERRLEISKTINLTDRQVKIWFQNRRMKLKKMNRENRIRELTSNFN
ALX3, sequence (O95076 139-225): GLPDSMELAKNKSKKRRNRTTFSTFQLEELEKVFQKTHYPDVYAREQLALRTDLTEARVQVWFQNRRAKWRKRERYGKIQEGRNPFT
HOXD13, sequence (P35453 263-343 T313A): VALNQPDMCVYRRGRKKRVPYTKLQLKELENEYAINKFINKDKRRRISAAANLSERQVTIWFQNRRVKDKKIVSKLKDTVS

Consider GGAAATAA, for which the binding signal is 11.7 upbm affinity estimate (log intensity, higher = more binding, comparable within an allelic series) with MSX2 [1] and 11.4 upbm affinity estimate (log intensity, higher = more binding, comparable within an allelic series) with MSX2 [2].

Take ATCATCGG: the binding signal in the assay with MSX2 [1] was 10.9 upbm affinity estimate (log intensity, higher = more binding, comparable within an allelic series); with MSX2 [2] it was 10.8 upbm affinity estimate (log intensity, higher = more binding, comparable within an allelic series).

Consider AATCAGGC, for which the binding signal was 11.4 upbm affinity estimate (log intensity, higher = more binding, comparable within an allelic series) in the assay with MSX2 [1] and 11.2 upbm affinity estimate (log intensity, higher = more binding, comparable within an allelic series) in the assay with MSX2 [2].

In the case of CACATAAA, the binding signal in the assay with HOXC10 was 11.3 upbm affinity estimate (log intensity, higher = more binding, comparable within an allelic series); with HOXD13, 11.6 upbm affinity estimate (log intensity, higher = more binding, comparable within an allelic series).

With ATTACTTC, the binding signal was 11.6 upbm affinity estimate (log intensity, higher = more binding, comparable within an allelic series) with MSX2 [1] and 11.5 upbm affinity estimate (log intensity, higher = more binding, comparable within an allelic series) with MSX2 [2].

In the case of ACAGATTG, the binding signal is 10.8 upbm affinity estimate (log intensity, higher = more binding, comparable within an allelic series) with MSX2 [1] and 10.8 upbm affinity estimate (log intensity, higher = more binding, comparable within an allelic series) with MSX2 [2].

On to AGATATCT, for which the binding signal with SIX6 is 10.8 upbm affinity estimate (log intensity, higher = more binding, comparable within an allelic series).

Consider AAACGATG, for which, in the assay with MSX2 [1], the binding signal was 10.6 upbm affinity estimate (log intensity, higher = more binding, comparable within an allelic series).

Take GAATAAAA: the binding signal is 11 upbm affinity estimate (log intensity, higher = more binding, comparable within an allelic series) in the assay with MSX2 [1] and 10.9 upbm affinity estimate (log intensity, higher = more binding, comparable within an allelic series) with MSX2 [2].

As for AATCGCAT, the binding signal is 10.9 upbm affinity estimate (log intensity, higher = more binding, comparable within an allelic series) with MSX2 [1] and 10.8 upbm affinity estimate (log intensity, higher = more binding, comparable within an allelic series) in the assay with MSX2 [2].

Consider AAACGATC, for which the binding signal with MSX2 [1] was 10.9 upbm affinity estimate (log intensity, higher = more binding, comparable within an allelic series); in the assay with MSX2 [2] it was 10.8 upbm affinity estimate (log intensity, higher = more binding, comparable within an allelic series).

As for ATAAATAC, the binding signal with MSX2 [1] is 11.3 upbm affinity estimate (log intensity, higher = more binding, comparable within an allelic series); with MSX2 [2], 11.3 upbm affinity estimate (log intensity, higher = more binding, comparable within an allelic series).

ACATGTTA: in the assay with MSX2 [1], the binding signal was 10.7 upbm affinity estimate (log intensity, higher = more binding, comparable within an allelic series).

Regarding GTAGTAAA, in the assay with HOXC10, the binding signal is 11.1 upbm affinity estimate (log intensity, higher = more binding, comparable within an allelic series).

For ACATAAAT, the binding signal with HOXC10 was 11.3 upbm affinity estimate (log intensity, higher = more binding, comparable within an allelic series).

Regarding ACCTCAAT, the binding signal with MSX2 [1] is 11 upbm affinity estimate (log intensity, higher = more binding, comparable within an allelic series); with MSX2 [2], 10.9 upbm affinity estimate (log intensity, higher = more binding, comparable within an allelic series).

Turning to AACAAGAG, in the assay with MSX2 [1], the binding signal is 10.3 upbm affinity estimate (log intensity, higher = more binding, comparable within an allelic series).

Take AGTCCTAA: the binding signal in the assay with MSX2 [1] is 11.4 upbm affinity estimate (log intensity, higher = more binding, comparable within an allelic series); with MSX2 [2] it was 11.2 upbm affinity estimate (log intensity, higher = more binding, comparable within an allelic series).

With AAGCAAAT, the binding signal is 11.3 upbm affinity estimate (log intensity, higher = more binding, comparable within an allelic series) with MSX2 [1] and 11.1 upbm affinity estimate (log intensity, higher = more binding, comparable within an allelic series) in the assay with MSX2 [2].

Turning to GTCATCTA, the binding signal with MSX2 [1] was 10.5 upbm affinity estimate (log intensity, higher = more binding, comparable within an allelic series); with MSX2 [2] it was 10.4 upbm affinity estimate (log intensity, higher = more binding, comparable within an allelic series).

For ACCGATAA, the binding signal was 11.2 upbm affinity estimate (log intensity, higher = more binding, comparable within an allelic series) with MSX2 [1] and 11.1 upbm affinity estimate (log intensity, higher = more binding, comparable within an allelic series) with MSX2 [2].

As to ATCAATCC, the binding signal is 11.1 upbm affinity estimate (log intensity, higher = more binding, comparable within an allelic series) with MSX2 [1] and 11.1 upbm affinity estimate (log intensity, higher = more binding, comparable within an allelic series) with MSX2 [2].

On to TCCTTAGA, for which the binding signal in the assay with ALX3 was 8.33 upbm affinity estimate (log intensity, higher = more binding, comparable within an allelic series).

For AAGAATCA, the binding signal in the assay with MSX2 [1] was 10.8 upbm affinity estimate (log intensity, higher = more binding, comparable within an allelic series); with MSX2 [2], 10.6 upbm affinity estimate (log intensity, higher = more binding, comparable within an allelic series).

In the case of CATAAATG, the binding signal in the assay with HOXC10 is 11.2 upbm affinity estimate (log intensity, higher = more binding, comparable within an allelic series).

Turning to CAATCCGA, the binding signal was 10.8 upbm affinity estimate (log intensity, higher = more binding, comparable within an allelic series) with MSX2 [1] and 10.8 upbm affinity estimate (log intensity, higher = more binding, comparable within an allelic series) with MSX2 [2].

Regarding ATCAAAAT, the binding signal is 11.2 upbm affinity estimate (log intensity, higher = more binding, comparable within an allelic series) in the assay with MSX2 [1] and 11.1 upbm affinity estimate (log intensity, higher = more binding, comparable within an allelic series) with MSX2 [2].

With TGAGATAA, the binding signal with ALX3 is 9.8 upbm affinity estimate (log intensity, higher = more binding, comparable within an allelic series).

On to TTACTCAA, for which the binding signal with VAX1 [3] was 9.78 upbm affinity estimate (log intensity, higher = more binding, comparable within an allelic series); with VAX1 [4] it was 9.49 upbm affinity estimate (log intensity, higher = more binding, comparable within an allelic series); in the assay with VAX1 [5], 9.35 upbm affinity estimate (log intensity, higher = more binding, comparable within an allelic series).

For CCCGACAC, the binding signal is 6.71 upbm affinity estimate (log intensity, higher = more binding, comparable within an allelic series) in the assay with VAX1 [3]; 6.92 upbm affinity estimate (log intensity, higher = more binding, comparable within an allelic series) with VAX1 [4]; 6.92 upbm affinity estimate (log intensity, higher = more binding, comparable within an allelic series) with VAX1 [5].
